A selection: hits, their analogues and other compounds. The true share with any hit is near 7.3%.
Rab9 prom act: activators of Rab9 promoter. AID 485297. Potency, µM (doses to about 9.22 µM), for inactives: top-dose activation, negative = inhibition, most hits filed as activators. Huh7 Rab9 promoter-luciferase reporter, luminescence, 24 h. hit rate 2.8% among 320,000; note: % of control where 0% means no effect; nearly all actives have a fitted effect of over 60% in size
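Using Huh7 cells stably transfected with Rab9 promoter–luciferase, compounds were incubated 24 h at 37 °C, 5% CO2; luciferase luminescence was read 10 min after reagent addition.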
KinaseGlo FLuc: Kinase-Glo luciferase inhibition (counter-screen); Q27757; Kinase-Glo luciferase, ATP luminescence, 8 min; Potency, µM (highest dose often 38.3 µM), for inactives: top-dose activity change, negative = inhibition, actives largely listed as inhibitors; hit rate 0.28% among 200,000; AID 1379; note: % is set by controls: 0 for no effect and ±100 for the full control effect; nearly all actives have a fitted effect of over 60% in size
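Compounds were added to a substrate mix at pH 7.2 (50 mM imidazole, 10 uM ATP, within the enzyme's linear range), followed by Kinase-Glo detection reagent; luminescence was measured after 8 minutes at ambient temperature.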
ELG1 genotoxic: inducers of genotoxicity in HEK293T ELG1-luciferase cells | HEK293T ELG1-luciferase reporter, luminescence, 16 h | Potency, µM (series often up to 46 µM), without a hit: at the highest dose activity change, positive = activation, hits mostly activators | hit rate 1.3% among 330,000 | AID 504466; note: % of control where 0% means no effect; nearly all actives have a fitted effect of over 60% in size
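DMSO vehicle served as control against compound-treated ELG1-luciferase HEK293T cells; exposure lasted 16 hr at 37 °C and 5% CO2, followed by ONE-Glo luminescence detection after 30 min.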
NPC1 prom act: activators of NPC1 promoter. Potency, µM (doses to about 9.22 µM), inactives show at the highest dose activation, usual class: activators. hit rate 2.4% among 320,000. Huh7 NPC1 promoter luciferase reporter, 24 h. AID 485313; note: % of control where 0% means no effect; nearly all actives have a fitted effect of over 60% in size
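Huh7 reporter cells (NPC1 promoter driving luciferase) are dosed with compound for 24 h at 37 °C, 5% CO2; luciferase detection reagent is then added and luminescence measured after 10 min at ambient temperature.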
FLuc counter: firefly luciferase modulation, counter-screen for miR-21 project | P08659 | purified FLuc, Km substrates, luminescence inhibition | Potency, µM (top dose mostly 57.5 µM), for inactives: at the highest dose activity change, negative = inhibition, actives largely listed as inhibitors | hit rate 6.9% among 360,000;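 note: plate controls were vehicle for no effect and reference inhibitor for full effect; nearly all actives have a fitted effect of over 55% in size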
Target sequence (P08659 whole entry, looked up): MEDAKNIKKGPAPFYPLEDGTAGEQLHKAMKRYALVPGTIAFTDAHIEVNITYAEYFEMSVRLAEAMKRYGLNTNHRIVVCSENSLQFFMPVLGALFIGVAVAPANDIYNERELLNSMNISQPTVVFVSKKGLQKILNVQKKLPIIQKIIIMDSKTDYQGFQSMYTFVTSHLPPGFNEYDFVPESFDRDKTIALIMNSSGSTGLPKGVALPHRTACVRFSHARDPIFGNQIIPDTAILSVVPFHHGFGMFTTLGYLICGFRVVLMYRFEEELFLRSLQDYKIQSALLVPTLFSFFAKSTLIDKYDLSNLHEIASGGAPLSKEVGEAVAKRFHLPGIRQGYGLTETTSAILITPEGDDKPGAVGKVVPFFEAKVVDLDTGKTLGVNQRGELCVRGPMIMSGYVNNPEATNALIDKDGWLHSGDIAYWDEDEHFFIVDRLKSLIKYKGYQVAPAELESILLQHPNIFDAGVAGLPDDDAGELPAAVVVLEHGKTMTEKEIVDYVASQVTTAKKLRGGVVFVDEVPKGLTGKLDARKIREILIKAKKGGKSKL
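Biochemical qHTS of compounds, final roughly 60 µM downward over six points, against 10 nM purified firefly luciferase using Km concentrations of substrates (10 uM D-luciferin, 10 uM ATP) in Tris acetate pH 7.5 buffer; luminescence output.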
SMN2 splice up: increases expression of the SMN2 splice variant; hit rate 2.8% among 210,000; Potency, µM (titrated, usually from 46.1 µM), inactives show at the top dose activity change, positive = activation, most hits filed as activators; HEK293 SMN2-luciferase splicing reporter, luminescence, 30-36 h; AID 1458; note: % of control where 0% means no effect; nearly all actives have a fitted effect of over 55% in size
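HEK293 cells carry an SMN2 […]–luciferase reporter in which exon 7 inclusion puts luciferase in frame. Cells were plated 10-12 h before compound addition, then incubated 30-36 h at 37C. ONE-Glo luminescence was read; sodium butyrate at 4.5 mM final served as control.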
Numbers without * were called inactive; ? = inconclusive; · = no result given. Calls come from the whole dose curve; as a rule, active = well fitted curve in the direction sought with a large enough effect; inconclusive = small, poorly fitted or top-dose-only effect, or another doubt; inactive = no such curve, though single readings can be large; an effect the other way counts as inactive or inconclusive. Potency is the fitted concentration of half-maximal effect.

SMILES	Rab9 prom act	KinaseGlo FLuc	ELG1 genotoxic	NPC1 prom act	FLuc counter	SMN2 splice up
Cc1ccccc1OCCNC(=O)c1ccc2ccccc2n1	3.2µM*	-1%	21µM*	?	4.8µM*	22µM*
COc1ccc(/C=C2/SC(=O)N(CCNC(=O)C3COc4ccccc4O3)C2=O)cc1 (stereo unspecified)	23%	-1%	1%	8%	-4%	18%
Cc1ccc(N/C=C(/C#N)c2ccsc2)cc1	·	9%	·	·	17µM*	?
Cn1c2ccccc2c(=O)c2c(=O)n(-c3ccccc3)c(C3CCCCC3)nc21	-7%	-1%	-6%	-6%	-7%	-31%
Cc1cccc(C(=O)OCc2cc(=O)oc3c(C)c(C)ccc23)c1O	?	·	9%	?	1%	·
COc1ccc(-c2nc(Cn3c(SCc4cccc(F)c4)nc4ccncc43)c(C)o2)cc1OC	-6%	-2%	10%	4%	?	-7%
Cc1nc(-c2ccc(S(=O)(=O)N3CCOCC3)cc2)cs1	1%	·	3%	0%	1%	·
COC(=O)c1cccc(NC(=O)c2cc3ccccc3o2)c1	0.71µM*	·	16%	0.71µM*	2.1µM*	·
O=C(Nc1cccc(-c2cnc3ccccc3n2)c1)c1ccco1	3%	-3%	4%	4%	?	0%
CCN(CC)CCNC(=S)Nc1ccc2nc3n(c(=O)c2c1)CCCCC3	-4%	-3%	9%	0%	0%	-9%
Cc1cccc(-n2ncc3c(NCc4ccc5c(c4)OCO5)ncnc32)c1	16%	0%	?	-2%	-13%	-1%
CCC(=O)Nc1nnc(-c2ccc(OC)cc2)o1	1%	-2%	7%	13%	24µM*	15%
COc1ccc(Nc2oc(COc3ccc(C)cc3)nc2C#N)cc1	-4%	3%	1%	0%	-19%	-87%
CCCn1nnc(NC(=O)c2ccc(OC)cc2)n1	?	-3%	18µM*	4µM*	21µM*	?
Cc1ccc(C(=O)Nc2ccc(C(=O)O)cc2NC(=O)c2ccc(C)cc2)cc1	22%	·	?	?	21µM*	·
O=C(Cn1c(=O)n(-c2ccccc2)c(=O)c2sccc21)N1CCCC1	1%	-2%	-3%	-6%	4%	-1%
CCN(CC)c1ccc(Nc2cc3n(c(=O)n2)CCc2cc(OC)c(OC)cc2-3)cc1	17%	·	0%	1%	24µM*	·
C[C@H](CO)N1C[C@H](C)[C@@H](CN(C)Cc2ccncc2)Oc2c(NC(=O)CCC(F)(F)F)cccc2C1=O	·	·	-1%	·	·	·
O=C(Nc1ccc(NC(=O)C2CC2)nc1)c1ccco1	?	-7%	?	?	?	17%
O=C(c1ccc2c(c1)OCCO2)C1CCN(C(=O)c2ccc(F)c(F)c2)CC1	-4%	13%	-9%	-7%	2%	-14%
COc1ccc(S(=O)(=O)NC(C)C(=O)NCCN2CCOCC2)cc1Cl (stereo unspecified)	0%	·	2%	0%	2%	·
Cc1ccc(NC(=O)Cc2noc3ccccc23)cc1	?	-1%	?	?	21µM*	?
COC(=O)c1ccsc1NC(=O)c1ccco1	6%	·	3%	0%	0%	·
COc1ccc(/C=C/c2ccc3cccc(O)c3n2)c(OC)c1OC	2.5µM*	·	23µM*	3.2µM*	4.8µM*	·
Cc1csc(NC(=O)NCC2CCCC(CNC(=O)Nc3nc(C)cs3)C2)n1 (stereo unspecified)	20%	·	-1%	3.5µM*	?	·
SMILES	Rab9 prom act	KinaseGlo FLuc	ELG1 genotoxic	NPC1 prom act	FLuc counter	SMN2 splice up
COc1ccc2c(c1)CC/C(=C/c1ccco1)C2=O	3.5µM*	-21%	?	2.2µM*	0.67µM*	18µM*
Cc1ccccc1C(=O)Nc1sc2c(c1C(=O)N1CCCCC1)CCC(C(C)(C)C)C2 (stereo unspecified)	·	·	·	·	-2%	-4%
COc1ccc(-c2nnn(Cc3ccccc3)n2)cc1	3.2µM*	·	?	?	21µM*	·
CN(C(=O)c1ccc2c(Cl)c3c(nc2c1)CCC3)c1ccccc1	?	12%	?	?	21µM*	·
Cc1cccc(NC(=S)NC2CC3CCCC(C2)N3Cc2ccco2)c1 (stereo unspecified)	1%	-4%	-4%	-2%	1%	-10%
Fc1ccc(C(c2nnc(-c3ccccc3)o2)N2CCN(c3cccc(Cl)c3)CC2)cc1 (stereo unspecified)	·	·	·	·	-11%	·
Cn1cccc1/C=N/NC(=O)c1ccncc1	-2%	·	0%	-7%	-20%	·
Cc1cc(NCc2ccccn2)n2ncc(-c3ccc(Cl)cc3)c2n1	?	·	6%	?	11µM*	·
COc1cccc(C(=O)Nc2cccc3ccccc23)c1OC	26%	·	2%	19%	?	·
COc1ccc(Br)cc1C(=O)Nc1nc2ccc(F)cc2s1	·	·	·	·	?	-54%
Cc1ccc(/C=N/N2C(=O)c3ccccc3NC2c2ccc(C)cc2)cc1 (stereo unspecified)	?	0%	?	26%	?	13µM*
Cc1ccc(S(=O)(=O)N2CCOCC2)cc1NC(=O)c1cc2c(s1)CCC2	-4%	21%	-5%	-2%	1%	-16%
O=C(CSc1nnc(-c2c[nH]c3ccccc23)n1CC1CCCO1)Nc1ccc2c(c1)OCCO2 (stereo unspecified)	1%	-1%	0%	7%	-17%	17%
CCOc1ccc(-c2cc(C(=O)Nc3ccc4c(c3)OCCO4)c3ccccc3n2)cc1	?	?	2%	25%	2.4µM*	?
c1ccc(-c2cc3nccc(-c4ccccn4)n3n2)cc1	2.2µM*	·	?	2.5µM*	9.5µM*	·
CCn1c(=NC(=O)CSC(C)=O)sc2cc(OC)ccc21	-4%	-1%	0%	1%	?	·
C(=C\c1nccc2c1[nH]c1ccccc12)/c1ccccc1	?	·	-5%	?	7.6µM*	·
CCn1c(=O)c(C(=O)Nc2cc(OC)c(OC)c(OC)c2)nc2ccccc21	·	·	·	·	1%	10%
Cc1c(NC(=O)C(C)OC(=O)c2ncc(Cl)c(Cl)c2Cl)c(=O)n(-c2ccccc2)n1C (stereo unspecified)	0%	·	1%	9%	4%	·
COc1ccc(N=Cc2c(O)[nH]c3ccccc23)cc1	1.6µM*	-5%	?	1.6µM*	2.7µM*	13µM*
Cc1ccc(/C=C2\SC(=S)N(C3CCS(=O)(=O)C3)C2=O)o1 (stereo unspecified)	-10%	-1%	-15%	-8%	-14%	2%
COC(=O)CSc1nnc(-c2cccnc2)n1-c1cccc(OC)c1	1%	1%	6%	3%	4%	-5%
NC(=O)c1ccccc1NC(=O)/C=C/c1ccccc1	1.8µM*	?	?	?	6µM*	?

Source: PubChem BioAssay
